The record followed here is PubChem BioAssay (Tox21).

A short description of test [1]: qHTS assay to identify small molecule agonists of the hypoxia (HIF-1) signaling pathway - cell viability counter screen (AID 1224844; calls by dose curve; also: nearly all actives have a fitted effect of over 50% in size; also: potency is read from the fitted curve at half-maximal effect). In a few lines:
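HRE-bla ME-180; 0.5% dFBS; cpd 17 h, 37C, 5% CO2; CellTiter-Glo lum., 30 min RT, post-FRET read, same wells.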

A short description of test [2]: qHTS assay to identify small molecule agonists of H2AX (AID 1224845; active = well fitted activation curve with a large enough effect in the signal ratio in the repeat runs, not every such curve was filed as active; the % refers to the signal ratio; also: potency is read from the fitted curve at half-maximal effect). In a few lines: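 Wild-type CHO-K1 cells plated overnight, then exposed 3 hr at 37C to compounds at 15 concentrations (0.76% DMSO). Lysed, then HTRF anti-pH2AX(S139)-cryptate/anti-H2AX-d2 detection after 24 hr at room temperature; emissions 665 and 620 nm.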
Test [3] in a line: qHTS assay to identify small molecule agonists of the hypoxia (HIF-1) signaling pathway (AID 1224846; active = well fitted activation curve with a large enough effect in the signal ratio in the repeat runs, not every such curve was filed as active; the % refers to the signal ratio). The essentials: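 Reporter induction in HRE-bla ME-180 cells is taken as agonism: cells sit 5 hrs after plating, receive compounds or DMSO only, incubate 17 hrs at 37C under 5% CO2, and are loaded with CCF4-AM for beta-lactamase FRET measurement.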
A short description of test [4]: qHTS assay to identify small molecule agonists of H2AX - cell viability counter screen (AID 1224847; calls by dose curve; also: nearly all actives have a fitted effect of over 30% in size; also: potency is read from the fitted curve at half-maximal effect). The essentials: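 CHO-K1 cells plated overnight at 37C, then exposed 3 h at 37C to compounds at 15 concentrations (0.76% DMSO final). Viability by CellTiter-Glo luminescence after 30 min at room temperature.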
Test [5] in a line: qHTS assay to identify small molecule antagonists of the estrogen related receptor (ERR) signaling pathway from Tox21 library (AID 1224848). Also: nearly all actives have a fitted effect of over 50% in size. Also: potency is read from the fitted curve at half-maximal effect. In a few lines: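 Tox21 10K compounds in DMSO tested for ERR pathway antagonism in NTP's ERR cell line; 18 h, 37 C exposure; ONE-Glo luminescence.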
Test [6] is described as follows: qHTS assay to identify small molecule agonists of the estrogen related receptor (ERR) signaling pathway from Tox21 library (AID 1224849; calls by dose curve; also: nearly all actives have a fitted effect of over 15% in size). The conditions noted are these: ERR reporter cell line, ONE-Glo luciferase, 18 h; at 92.4 µM (top of the series) unless noted. The essentials: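 Tox21 compounds tested for ERR agonism in an NTP reporter cell line: 18 h treatment at 37 C, then ONE-Glo luminescence.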

A short description of test [7]: qHTS RealTime-Glo MT Cell Viability Assay in HepG2 cells - 24 hour (AID 1224867). Also: nearly all actives have a fitted effect of over 50% in size. The essentials: (§1)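 HepG2 suspension premixed with RealTime-Glo reagents is plated at 600 cells per well and left 5 h at 37 C/5% CO2. Compounds in DMSO then go in, and bioluminescence reflecting viable cell number is recorded over 40 h.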
Test [8] in a line: qHTS RealTime-Glo MT Cell Viability Assay in HEK293 cells - 32 hour (AID 1224868). Also: nearly all actives have a fitted effect of over 50% in size. Also: potency is read from the fitted curve at half-maximal effect. In a few lines: (§2)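 Reads taken at 0, 8, 16, 24, 32 and 40 h from the same wells. HEK293 cells (600/well) carried RealTime-Glo reagents from seeding, with compound added after a 5 h settle at 37 C.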
Test [9] in a line: qHTS RealTime-Glo MT Cell Viability Assay in HepG2 cells - 40 hour (AID 1224870). Also: nearly all actives have a fitted effect of over 50% in size. In a few lines:
(§3)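 HepG2 cells mixed with RealTime-Glo MT reagents (NanoLuc plus cell-permeant prosubstrate) were seeded at 600 cells/well, incubated 5 h at 37 C/5% CO2, then pinned with compounds in DMSO; nonlytic luminescence tracked viability during 40 h treatment.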

Test [10] is described as follows: qHTS RealTime-Glo MT Cell Viability Assay in HEK293 cells - 40 hour (AID 1224874). Also: nearly all actives have a fitted effect of over 50% in size. Also: potency is read from the fitted curve at half-maximal effect. The conditions noted are these: RealTime-Glo luminescence; max response: active compounds read low. In a few lines: (§4)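 HEK293 + NanoLuc + prosubstrate, 600 cells/well; 5 h, 37 C/5% CO2; compound 23 nL in DMSO by pintool; 37 C; luminescence read at 0, 8, 16, 24, 32 and 40 h time points.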

A short description of test [11]: A CellTox Green Cytotoxicity Assay to monitor cytotoxicity in HEK293 cells - 24 hour (AID 1224875). Also: nearly all actives have a fitted effect of over 45% in size. Also: potency is read from the fitted curve at half-maximal effect. The essentials:
(§5)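 Tox21 screen in HEK293: membrane-impermeant cyanine dye fluoresces on binding dead-cell DNA; compound pinned 5 h post-seeding, plates held at 37 C, signal read repeatedly through 40 h.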

A short description of test [12]: A CellTox Green Cytotoxicity Assay to monitor cytotoxicity in HepG2 cells - 16 hour (AID 1224876). Also: nearly all actives have a fitted effect of over 45% in size. In a few lines:
(§6)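 Measurements at 0, 8, 16, 24, 32 and 40 h of treatment captured CellTox Green fluorescence in HepG2 cells that had been co-plated with reagent and preincubated 5 h at 37 C/5% CO2.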

Test [13] is described as follows: qHTS RealTime-Glo MT Cell Viability Assay in HepG2 cells - 32 hour (AID 1224877). Also: nearly all actives have a fitted effect of over 55% in size. The essentials:
as §1

Test [14] is described as follows: qHTS RealTime-Glo MT Cell Viability Assay in HEK293 cells - 0 hour (AID 1224880). Also: top concentration of the series differs between compounds; nearly all actives have a fitted effect of over 45% in size. In a few lines: as §4
The nature of test [15]: A CellTox Green Cytotoxicity Assay to monitor cytotoxicity in HEK293 cells - 0 hour (AID 1224869). Also: nearly all actives have a fitted effect of over 50% in size. In a few lines: as §5
Test [16] can be described thus: A CellTox Green Cytotoxicity Assay to monitor cytotoxicity in HEK293 cells - 40 hour (AID 1224871). Also: nearly all actives have a fitted effect of over 45% in size. Also: potency is read from the fitted curve at half-maximal effect. In a few lines:
as §5

Test [17] in a line: qHTS RealTime-Glo MT Cell Viability Assay in HEK293 cells - 16 hour (AID 1224872). Also: nearly all actives have a fitted effect of over 50% in size. Also: potency is read from the fitted curve at half-maximal effect. In a few lines:
as §2

Test [18] is described as follows: qHTS RealTime-Glo MT Cell Viability Assay in HepG2 cells - 8 hour (AID 1224873). Also: nearly all actives have a fitted effect of over 55% in size. In a few lines: as §3
Test [19] in a line: A CellTox Green Cytotoxicity Assay to monitor cytotoxicity in HepG2 cells - 24 hour (AID 1224878). Also: nearly all actives have a fitted effect of over 45% in size. In a few lines: as §6
Test [20] can be described thus: A CellTox Green Cytotoxicity Assay to monitor cytotoxicity in HepG2 cells - 40 hour (AID 1224879). Also: nearly all actives have a fitted effect of over 40% in size. The essentials: as §6

Values joined by “and” are separate entries in the source; they are usually repeats but may differ in a detail not shown here. Equal values may be shown once. Values without a mark were called inactive. Inconclusive results are not listed. Active and inactive are the calls of the source. Unless noted, calls follow the shape of the dose curve; as a rule, active = well fitted curve in the direction sought with a large enough effect in the repeat runs; inconclusive = weak or mixed curves; inactive = no such curve, though single readings can be large; an effect the other way counts as inactive or inconclusive.
% is scaled to controls: 0 for no effect and ±100 for the full control effect.

For `CC(C)(C)c1cc([N+](=O)[O-])cc(C(C)(C)C)c1O`, the Potency result in [1], in [2], in [7], in test [9], in [11] and in test [12] was “inactive” in each case. Moreover, the Potency entry in test [13] and in test [14] was “inactive” each time. Also, the outcome in test [3] was inactive. Further, the Potency in [4] was 50.5 µM (active); in test [5] it was 2.73 µM (active); in test [8], 6.92 µM (active); in test [10], 6.92 µM (active). In addition, the activity change, positive = activation in [6] was -56.9%.
With `COc1ccc(/C(=C/C(=O)N2CCOCC2)c2ccc(Cl)cc2)cc1OC`, the Potency result in test [1], in [2], in test [4], in test [5], in test [7] and in test [15] was “inactive” each time. For the same compound, the Potency entry in test [9], in [16], in test [17], in [18], in test [11] and in test [12] was “inactive” each time. Besides, the Potency result in test [13], in [19], in [20] and in [14] was “inactive” each time. In addition, the result in [3] was inactive. The activity change, positive = activation in test [6] is -10.9%.
Take `C[C@]12Cc3nonc3C[C@@H]1CC[C@@H]1[C@@H]2CC[C@@]2(C)[C@H]1CC[C@]2(C)O`: the Potency in test [1] was 26.8 µM (active); in [4], 49.2 µM (active); in [5], 13.3 µM (active); in [8] it was 21.3 µM (active); in test [17], 19 µM (active); in [10] it was 19 µM (active). The Potency entry in test [2], in [7], in test [9], in [18], in test [11] and in test [13] was “inactive” in each case. Moreover, the Potency entry in test [19], in test [20] and in test [14] was “inactive” in each case. Further, the compound was called inactive in test [3]. For the same compound, the activity change, positive = activation in [6] is -58.3% [at 42.5 µM].
Consider `Cc1ccc(C(=O)Cl)cc1`, for which the Potency entry in [1], in test [2], in test [4], in [5], in test [7] and in [8] was “inactive” each time. The Potency entry in [9], in test [16], in test [17], in [18], in test [11] and in test [12] was “inactive” throughout. Moreover, the Potency entry in [13], in test [19], in [20] and in test [14] was “inactive” each time. The call in [3] was inactive. The activity change, positive = activation in test [6] is 7.48%. In test [10], the max response is -5.57%.
On to `C[As+](C)(C)CC(=O)[O-]`, for which the Potency entry in test [1], in [2], in [4], in test [5], in test [7] and in test [8] was “inactive” throughout. The Potency entry in test [15], in [9], in [17], in test [18], in test [11] and in test [12] was “inactive” in each case. The Potency result in test [13], in test [19], in test [20] and in test [14] was “inactive” in each case. Moreover, the compound was called inactive in [3]. Also, the activity change, positive = activation in test [6] is 5.87%. The max response in test [10] is -9.67%.
On to `CCc1cc(C)cc(CC)c1-c1c(OC(=O)C(C)(C)C)n2n(c1=O)CCOCC2`, for which the Potency entry in [1], in test [2], in test [4], in test [5], in [7] and in [8] was “inactive” each time. In addition, the Potency result in [15], in test [9], in test [17], in test [18], in test [11] and in [12] was “inactive” in each case. The Potency result in test [13], in [19], in [20] and in test [14] was “inactive” each time. For the same compound, in [3], the compound was classed as inactive. Moreover, the activity change, positive = activation in test [6] is -10%. Also, the max response in [10] is -25.1%.
As to `ClC1=C(Cl)C2(Cl)C3C(Cl)C(Cl)CC3C1(Cl)C2(Cl)Cl` (stereo not drawn), the Potency was 21.8 µM (active) in test [1]; 100 µM (active) and 89.8 µM (active) in [2]; 89.5 µM (active) and 101 µM (active) in [4]; 60.9 µM (active) and 54.5 µM (active) in test [5]; 48.8 µM (active) in [8]; 48.8 µM (active) and 49 µM (active) in [16]. Moreover, the Potency is 48.8 µM (active) and 49 µM (active) in test [17]; 48.8 µM (active) and 49 µM (active) in test [11]. Further, in test [3], the compound was called inactive. In addition, the activity change, positive = activation in test [6] is -78.9% and -65.6%. Besides, the Potency result in test [15] and in test [14] was “inactive” each time.
